Results filed as inconclusive are left out. A number with no mark means an inactive call. The source made the active and inactive calls. Calls come from the whole dose curve; as a rule, active = well fitted inhibition curve with a large enough effect; inconclusive = small, poorly fitted or top-dose-only effect; inactive = flat fitted curve, though single readings scatter.
test system: HEK293; assay: Cytotoxic Profiling of Annotated Libraries Using Quantitative High-Throughput Screening (AID 1296008); settings: Five cell lines viability, CellTiter-Glo ATP luminescence, 48-72 h; max response: stronger effect = lower value; note: nearly all actives have a fitted effect of over 60% in size
Method in brief: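 Compounds were pin-transferred onto cells and incubated 48 or 72 hr at 37 degree Celsius, 95% humidity. CellTiter-Glo was added, plates sat 10 min at room temperature, then ATP-coupled luminescence was imaged as the viability read-out.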
% is set by controls: 0 for no effect and ±100 for the full control effect; potency is the fitted concentration of half-maximal effect.

| Compound | max response | Potency | outcome |
| --- | --- | --- | --- |
| Cc1ccc(=O)n(-c2ccccc2)c1 | 4.05% | – | – |
| Cc1nc2c([nH]1)c(=O)n(C)c(=O)n2Cc1ccco1 | 4.2% | – | – |
| CC(=O)Nc1nnc(S(N)(=O)=O)s1 | 3.96% | – | – |
| CCN(CC)CCNC(=O)c1cc(S(C)(=O)=O)ccc1OC | -8.18% | – | – |
| NC(=O)N1c2ccccc2C=Cc2ccccc21 | 2.7% | – | – |
| O=C(O)CCCCCCCC(=O)O | 3% | – | – |
| NC(=O)c1cn(Cc2c(F)cccc2F)nn1 | 4.15% | – | – |
| COC(=O)[C@@H](N)Cc1ccc(O)c(O)c1 | -4.7% | – | – |
| O=C(O)CN(CCOCCOCCN(CC(=O)O)CC(=O)O)CC(=O)O | 0.265% | – | – |
| CC1=C(C)C(=O)C(CCCCC#CCCCC#CCO)=C(C)C1=O | – | 16.8 µM (active) | – |
| CCCCNc1ccc(C(=O)OCCN(C)C)cc1 | -4% | – | – |
| O=C(O)CP(=O)(O)O | – | – | inactive |
| CN1C[C@H](C(=O)N[C@]2(C)O[C@@]3(O)[C@@H]4CCCN4C(=O)[C@H](Cc4ccccc4)N3C2=O)C[C@@H]2c3cccc4[nH]cc(c34)C[C@H]21 | – | 10.6 µM (active) | – |
| CCN(Cc1ccncc1)C(=O)C(CO)c1ccccc1 (stereo unspecified) | -10.1% | – | – |
| CCOC(=O)c1cnc2c(cnn2CC)c1NN=C(C)C | 2.79% | – | – |
| CC(C)[N+](C)(CCOC(=O)C1c2ccccc2Oc2ccccc21)C(C)C | -1.62% | – | – |
| Cc1ccc(/C(=C\CN2CCCC2)c2ccccn2)cc1 | -16.2% | – | – |
| O=C1CC2(CCCC2)CC(=O)N1CCCCN1CCN(c2ncccn2)CC1 | -2.12% | – | – |

| Compound | max response | Potency | outcome |
| --- | --- | --- | --- |
| CCN(CC)CC(=O)Nc1c(C)cccc1C | -14.5% | – | – |
| CC(=O)[C@]1(O)Cc2c(O)c3c(c(O)c2[C@@H](O[C@H]2C[C@H](N)[C@H](O)[C@H](C)O2)C1)C(=O)c1ccccc1C3=O | – | 0.0335 µM (active) | – |
| C[n+]1cc2c3c(ccc2c2ccc4cc5c(cc4c21)OCO5)OCO3 | – | 1.16 µM (active) | – |
| CN(C)C/C=C(/c1ccc(Br)cc1)c1cccnc1 | -10.5% | – | – |
| CCn1cc(C(=O)O)c(=O)c2cc3c(cc21)OCO3 | -14.3% | – | – |
| Nc1ncn([C@@H]2O[C@H](CO)[C@@H](O)[C@H]2O)c(=O)n1 | – | 3.35 µM (active) | – |
| CCCCCN(CCCCC)C(=O)C(CCC(=O)O)NC(=O)c1ccc(Cl)c(Cl)c1 (stereo unspecified) | -9.3% | – | – |
| NC(N)=NC(=O)Cc1c(Cl)cccc1Cl | – | 8.41 µM (active) | – |
| CCN(CC)CCNC(=O)c1ccc(NC(C)=O)cc1 | 3.23% | – | – |
| O=C(O)CN(CCN(CC(=O)O)CC(=O)O)CCN(CC(=O)O)CC(=O)O | – | – | inactive |
| COc1cc(C(=O)OCCCN2CCCN(CCCOC(=O)c3cc(OC)c(OC)c(OC)c3)CC2)cc(OC)c1OC | – | 21.1 µM (active) | – |
| C[C@@H](O)[C@H]1C(=O)N2C(C(=O)O)=C(SCCN=CN)C[C@H]12 | -4.83% | – | – |
| CC(C)NNC(=O)c1ccncc1 | -10.4% | – | – |
| CC(=O)Oc1cc(C(C)C)c(OCCN(C)C)cc1C | – | – | inactive |
| C[N+](C)(C)CCOC(N)=O | – | – | inactive |
| CC(C)(C)NCC(O)c1cc(O)cc(O)c1 (stereo unspecified) | -2.84% | – | – |
| COC(=O)C1=C(C)NC(C)=C(C(=O)OCCN(C)Cc2ccccc2)C1c1cccc([N+](=O)[O-])c1 (stereo unspecified) | – | 11.9 µM (active) | – |
| NC(=O)c1ncn([C@@H]2O[C@H](CO)[C@@H](O)[C@H]2O)c1O | 3.19% | – | – |

Source: PubChem BioAssay (NCATS)
